Assay results taken from the supplement of paper PMC10646978.
± gives the standard deviation.

Columns and labels:
Details in all cases: modulator concentration 10 µM
[1] = test system: RAW-Dual (murine macrophage reporter line); test: NF-kB reporter (SEAP) activity fold change vs agonist alone; higher = enhanced NF-kB activity
Outline: (§1)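 Compound reached 10 μM final in each well by pin transfer, onto RAW-Dual murine macrophage reporter cells seeded at 50 000 per well in 384-well plates. After 1 hour at 37 °C, the cells were stimulated overnight with a PRR agonist. SEAP in the supernatant was read with QUANTI-Blue at 620 nm absorbance for NF-κB, and Lucia luciferase was read with QUANTI-Luc luminescence for IRF. Each signal was turned into fold change against the mean agonist-only control on the same plate, and two replicate plates were averaged with propagated errors.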

[2] = test system: RAW-Dual (murine macrophage reporter line); test: IRF reporter (Lucia luciferase) activity fold change vs agonist alone; higher = enhanced IRF activity
Outline: as §1

[3] = test system: RAW-Dual (murine macrophage reporter line); test: viability score (confluency relative to resting cells, overnight) (fraction); higher = more viable, active = viable (0.7 or more)
Outline: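 RAW-Dual macrophages in 384-well plates were incubated overnight with compound, final concentration 10 μM. Confluency images from IncuCyte were processed in IncuCyte software into two masks covering all imaged wells. The viability score is each well's confluency relative to resting cells, and a compound met the cutoff when both masks exceeded 70% of resting cells.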

[4] = agonist: CpG ODN 1826 0.5 ug/mL

Row | SMILES | NF-kB reporter [1, 4] | NF-kB reporter ([1]; agonist: LPS 0.1 ug/mL) | NF-kB reporter ([1]; agonist: MPLA […]) | IRF reporter ([2]; agonist: 3'3'-cGAMP 10 ug/mL) | IRF reporter ([2]; agonist: LPS 0.1 ug/mL) | IRF reporter ([2]; agonist: MPLA […]) | viability score [3]
1 | Clc1ccc(Nc2nnc(Cc3ccncc3)c3ccccc23)cc1 [Prestw-1358] | 0.987 ± 0.056 | 1.07 ± 0.069 | 0.85 ± 0.07 | 0.785 ± 0.028 | 1.08 ± 0.069 | 1.1 ± 0.11 | 0.997 (active)
2 | NC(=O)NO | 1.31 ± 0.18 | 1.21 ± 0.29 | 0.96 ± 0.057 | 0.905 ± 0.028 | 1.44 ± 0.26 | 1.09 ± 0.084 | 1 (active)
3 | O=S1(=O)N=C(Oc2ccc3ccccc3c2)c2ccccc21 | 0.889 ± 0.15 | 1.23 ± 0.1 | 1.22 ± 0.21 | 0.91 ± 0.063 | 0.942 ± 0.14 | 0.991 ± 0.11 | 0.992 (active)
4 | CCOC(=O)C1CCCN(S(=O)(=O)Cc2ccccc2)C1 (centres undefined) | 0.766 ± 0.067 | 0.879 ± 0.043 | 1.02 ± 0.089 | 0.814 ± 0.04 | 1.42 ± 0.096 | 1.53 ± 0.14 | 1.01 (active)
5 | COc1ccc(OCCSc2nc3ccccc3n2CCO)cc1 | 1.01 ± 0.094 | 1.09 ± 0.12 | 1.09 ± 0.031 | 1.35 ± 0.55 | 1 ± 0.063 | 1.05 ± 0.14 | 0.992 (active)
6 | C=C1CCC2C(C)(CO)C(O)CCC2(C)C1CC=C1C(=O)OCC1O (centres undefined) | 0.462 ± 0.11 | 0.496 ± 0.025 | 0.755 ± 0.11 | 0.188 ± 0.0064 | 2.13 ± 0.35 | 1.51 ± 0.18 | 0.839 (active)
7 | COc1cccc(CC(=O)Nc2ccc(CC(=O)N3CCC(O)CC3)cc2)c1 | 1.07 ± 0.35 | 1.06 ± 0.091 | 1.06 ± 0.074 | 0.884 ± 0.03 | 1.1 ± 0.13 | 1.37 ± 0.19 | 0.945 (active)
8 | Cc1ccc(C)c(NC(=O)CCN2CCN(C=O)CC2)c1 | 0.822 ± 0.17 | 0.905 ± 0.088 | 0.967 ± 0.079 | 0.962 ± 0.045 | 1.27 ± 0.37 | 1.33 ± 0.18 | 0.979 (active)
9 | Cc1ccc(-c2cc(-c3ccccc3)nc(NN=Cc3ccc(Br)cc3)n2)cc1 | 0.976 ± 0.18 | 1.08 ± 0.084 | 1.01 ± 0.12 | 1.11 ± 0.031 | 1.07 ± 0.1 | 1.4 ± 0.21 | 0.997 (active)
10 | O=c1cc(-c2ccc(O)cc2)oc2cc(OC3OC(CO)C(O)C(O)C3O)cc(O)c12 (centres undefined) | 1.14 ± 0.11 | 1.06 ± 0.072 | 1.05 ± 0.022 | 0.911 ± 0.094 | 0.966 ± 0.05 | 1.01 ± 0.086 | 0.998 (active)
11 | O=C(c1ccco1)c1nc2c(n1O)CCCCC2 | 1.12 ± 0.073 | 0.995 ± 0.089 | 1.03 ± 0.028 | 0.998 ± 0.07 | 0.971 ± 0.078 | 1.03 ± 0.1 | 1 (active)
12 | COc1ccc2cc1Oc1ccc(cc1)C[C@H]1c3c(cc4c(c3Oc3cc5c(cc3OC)CCN(C)[C@@H]5C2)OCO4)CCN1C | 0.195 ± 0.011 | 1.09 ± 0.091 | 0.928 ± 0.059 | 0.786 ± 0.045 | 0.931 ± 0.099 | 0.889 ± 0.12 | 0.991 (active)
